{"source": "patent US20150152398", "about": "“Endoribonuclease and Methods of Use Thereof” (The Regents of the University of California, published 2015)", "data": [{"target": "T1, TtCas6A (TTHA0078, Cas6) (Thermus thermophilus HB8)", "T1 chain": "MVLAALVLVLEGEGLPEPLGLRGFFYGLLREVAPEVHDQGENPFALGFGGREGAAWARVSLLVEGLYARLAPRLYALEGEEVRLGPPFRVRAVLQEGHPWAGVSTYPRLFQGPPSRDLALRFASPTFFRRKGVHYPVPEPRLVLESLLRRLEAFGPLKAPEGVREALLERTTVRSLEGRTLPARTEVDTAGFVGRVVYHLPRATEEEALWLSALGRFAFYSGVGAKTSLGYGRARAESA", "assay": "EMSA; closing base pair; Kd in FIG. 24C only", "conditions": "chain copies: 2 stated (dimer in solution); hairpin; ssRNA; [20,25]", "text": "FIG. 22 illustrates that TtCas6A and TtCas6B both cleave repeats R1 and R3 and retain their cleaved products. (A) Sequences and predicted secondary structures of T. thermophilus CRISPR repeats. Sites of cleavage are indicated with blue arrows. TtCas6e (TTHB192) cleaves repeat R2, while TtCas6A (TTHA0078) and TtCas6B (TTHB231) both cleave repeats R1 and R3. (B) Cleavage product binding affinities of TtCas6A and TtCas6B enzymes. Maltose binding protein (MBP)-fused TtCas6A or TtCas6B were bound to in 5′-radiolabelled, vitro transcribed R1 and R3 RNAs. Bound and unbound fractions were resolved by electrophoresis on a native polyacrylamide gel and visualized by phosphorimaging. The data for these and all subsequent binding assays were fit with standard binding isotherms (solid line). […] RNA cleavage was monitored using denaturing polyacrylamide gel electrophoresis. […]\nTo test the importance of the stem sequence for substrate RNA recognition by TtCas6A, a series of EMSAs was performed using R1 repeat-derived RNAs that carried single base pair substitutions (C-G→A-U). […] This is consistent with the observation that the lower three C-G base pairs are specifically read out by Arg129. The binding defect observed upon mutation of the closing (uppermost) base pair could be due to loss of stability of the stem-loop structure, which is determined by the closing base-pair (Serra et al, 1993). […]", "values": [{"sequence": "GUUGCAAGGGAUUGAGCCCAGUAAUGGGAU", "binding signal": "~5 fold lower affinity than wild-type RNA"}]}]}
